High-throughput results as filed in PubChem BioAssay.
In the library only some 4.2% were active in any assay of this set; here they are far more common.
DAX1 StAR inh: blocks DAX1 repression of SF-1 activated StAR promoter. HEK293T StAR-luciferase reporter, SF-1/DAX-1 repression relief. inhibition, % at 6.8 µM. hit rate 1.1% among 370,000. AID 652010;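 active means inhibition above the mean over all tested compounds plus 3 SD, cut at about 3.6% in these data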;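 further: 0% = DAX-1 cells with DMSO and 100% = cells lacking DAX-1 with DMSO; higher inhibition means more luminescence from relief of DAX-1 repression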
hgDAF-12 ag: activates the H. glycines DAF-12 receptor ligand-binding domain; HEK293 GAL4-hgDAF12 UAS-luciferase reporter, agonist luminescence; normalized to butyrate control; activation, % at 6.8 µM; hit rate 1.8% among 370,000;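 active means activation above a cutoff set at the mean of all screened compounds plus 3 SD, cut at about 10% in these data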;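 further: 0% = DMSO wells and 100% = sodium butyrate wells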
esBAF inh: blocks esBAF chromatin remodeling in mouse ES cells. Bmi1-luciferase knock-in reporter, 24 h; 100% = twice the neutral-well signal. reporter increase, % at 12.5 µM. hit rate 2% among 350,000; in the data active means activation above about 40%;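 further: 0% = median of the plate's neutral control wells and 100% = double that signal; a rise in the Bmi1 reporter signal indicates esBAF inhibition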
ssDAF-12 act: activators of S. stercoralis DAF-12 nuclear receptor; HEK293 ssDAF-12/GRIP1 lit1-tk-luc reporter, luminescence; % of 3 µM dafachronic acid response; hit rate 1% among 370,000; AID 652126; activation, % at 6.8 µM;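 active means activation above the mean over all tested compounds plus 3 SD, cut at about 0.9% in these data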;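 further: 0% = DMSO-only wells and 100% = 3 µM delta7-dafachronic acid wells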
hcDAF12 agonist: H. contortus DAF-12 activation, primary screen | hit rate 1.4% among 370,000 | activation, % at 6.8 µM | AID 652067 | HEK293 hcDAF-12 lit1-tk-luc reporter, luminescence; 0% DMSO, 100% Δ7-dafachronic acid;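 active means activation above the mean of all tested compounds plus 3 SD, cut at about 5.5% in these data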;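 further: 100% = response to 3 µM Δ7-dafachronic acid high control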
Wnt act: activates Wnt/beta-catenin signaling in a reporter cell assay. AID 743398. activation, % at 9.35 µM. hit rate 1.2% among 300,000. activator, plate reader; in the data active means activation above about 30%, passing the limit was not always enough;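 further: 0% = neutral control wells and 100% = positive control wells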
Starred values were filed as active, the others as inactive.

CCSc1nnc(-c2ccc(OC)cc2)o1 was read as DAX1 StAR inh 1, hgDAF-12 ag 12*, esBAF inh 17, ssDAF-12 act -1 and hcDAF12 agonist 1.
`O=C(Nc1ccccc1)C1=C[C@@H](c2ccc3c(c2)OCO3)C[C@@H](OCCCCO)O1` gave DAX1 StAR inh 0, hgDAF-12 ag 3, esBAF inh 67*, ssDAF-12 act 0, hcDAF12 agonist -1 and Wnt act 22.
Screening COc1cccc(C(=O)OCC(=O)c2ccc(Br)s2)c1 returned DAX1 StAR inh -1, hgDAF-12 ag -1, esBAF inh 3, ssDAF-12 act -1, hcDAF12 agonist 0 and Wnt act 2.
Screening C[C@@H]1CCCCO[C@@H](CN(C)C(=O)c2ccccc2)[C@H](C)CN([C@H](C)CO)C(=O)c2cc(NC(=O)Nc3ccc(C(F)(F)F)cc3)ccc2O1 returned esBAF inh -1.
`CN1C(=O)c2cc(NC(=O)c3ccccc3F)ccc2OC[C@H]2O[C@@H](CC(=O)NCc3ccc4c(c3)OCO4)CC[C@H]21` gave esBAF inh -2.
Screening CCOC(=O)C1CCN(C(=O)c2cc(COc3ccc(F)cc3F)on2)CC1 returned DAX1 StAR inh 3, hgDAF-12 ag 12*, ssDAF-12 act 1, hcDAF12 agonist 2 and Wnt act 17.
For Cc1ccc(S(=O)(=O)N[C@H]2C=C[C@H](CC(=O)NCCCN(C)C)O[C@H]2CO)cc1 the results were esBAF inh 1.
`O=C(CSc1nccn1Cc1ccco1)Nc1ccccc1F` gave DAX1 StAR inh 1, hgDAF-12 ag 4, esBAF inh 15, ssDAF-12 act 0, hcDAF12 agonist 0 and Wnt act 3.
COc1ccc(S(=O)(=O)CCc2nc3ccccc3s2)cc1 was read as DAX1 StAR inh 1, hgDAF-12 ag 0, esBAF inh -2, ssDAF-12 act -1, hcDAF12 agonist 1 and Wnt act 0.
For Cc1cccc(-c2nc(CN3CCN(Cc4cccc(F)c4)CC3)c(C)o2)c1 the results were DAX1 StAR inh 0, hgDAF-12 ag 0, esBAF inh 0, ssDAF-12 act 0, hcDAF12 agonist -2 and Wnt act 49*.
Screening Cn1cnc(S(=O)(=O)N[C@@H]2C=C[C@H](CC(=O)N3CCN(c4ccccc4)CC3)O[C@H]2CO)c1 returned esBAF inh -2.
`O=C1c2ccccc2NC(c2ccccc2Cl)N1N=C1CCCCCC1` (configuration not stated) gave DAX1 StAR inh 2, hgDAF-12 ag 10*, ssDAF-12 act 0, hcDAF12 agonist 3 and Wnt act 5.
For CCCCCc1cc(=O)c2ccccc2o1 the results were DAX1 StAR inh 0, hgDAF-12 ag -1, esBAF inh 50*, ssDAF-12 act -2, hcDAF12 agonist -1 and Wnt act 1.
CCCC#Cc1cnc2c(c1)C(=O)N([C@@H](C)CO)C[C@@H](C)[C@H](CN(C)CCC)O2 was read as esBAF inh -3.
For O=C(Nc1ccc2oc(-c3cccnc3)nc2c1)c1cccnc1 the results were DAX1 StAR inh 0, hgDAF-12 ag 0, esBAF inh 28, ssDAF-12 act -1, hcDAF12 agonist -2 and Wnt act -11.
C=CCn1c(C)nc2c(sc3nc4c(cc32)COC(C)(C)C4)c1=O was read as DAX1 StAR inh 1, hgDAF-12 ag 13*, ssDAF-12 act 0, hcDAF12 agonist 4 and Wnt act 46*.
Screening CC=Cc1ccc2n(c1=O)C[C@H]1[C@H](CO)[C@@H](C(=O)NCC)[C@@H]2N1Cc1cccc(Cl)c1 (mixture of isomers) returned esBAF inh 8.
`COCc1cc(C)nc(SCC(=O)Nc2ccc(C)c(C)c2)c1C#N` gave DAX1 StAR inh 0, hgDAF-12 ag 7, esBAF inh 43*, ssDAF-12 act 0, hcDAF12 agonist 0 and Wnt act -1.
O=C(Nc1ccccc1)N1C[C@@H]2[C@H](c3ccccc31)[C@H](CO)N2C(=O)c1ccccc1F was read as esBAF inh 12.
CC(C)C(=O)Nc1cccc(NC(=O)c2cc3ccccc3o2)c1 was read as DAX1 StAR inh 1, hgDAF-12 ag 6, esBAF inh 72*, ssDAF-12 act -1, hcDAF12 agonist 1 and Wnt act 27.
`COc1cccc(-c2cc(C(=O)N3CCc4ccccc4C3)no2)c1` gave DAX1 StAR inh 0, hgDAF-12 ag 3, esBAF inh 0, ssDAF-12 act -1 and hcDAF12 agonist 1.
`O=C(C[C@@H]1C=C[C@H](NC(=O)c2ccc(F)cc2)[C@@H](CO)O1)NCCc1ccncc1` gave esBAF inh 8.
COc1ccc(C=O)cc1-c1cc(C(C)=O)c2n(c1=O)CCC2 was read as DAX1 StAR inh 0, hgDAF-12 ag 1, ssDAF-12 act 1.3* and hcDAF12 agonist -1.
For Cc1ccc(-c2noc(C3CCCN(C(=O)c4ccccc4Br)C3)n2)o1 (configuration not stated) the results were DAX1 StAR inh 1, hgDAF-12 ag 1, esBAF inh 36, ssDAF-12 act 1.7*, hcDAF12 agonist 0 and Wnt act 9.
For O=C(CSc1ccc(-c2ccccc2)nn1)N1CCCCC1 the results were DAX1 StAR inh 2, hgDAF-12 ag 7, esBAF inh inconclusive, ssDAF-12 act 1.0*, hcDAF12 agonist 5 and Wnt act 11.
Screening C[C@H]1CN([C@@H](C)CO)C(=O)Cc2cc(NC(=O)Nc3ccccc3)ccc2O[C@@H]1CN(C)C(=O)Nc1ccc(F)cc1 returned esBAF inh -1.
Screening COc1ccc2nc(NC(=O)CSc3nnc(C)n3N)sc2c1 returned DAX1 StAR inh 3.8*, hgDAF-12 ag 10, esBAF inh -19, ssDAF-12 act 0, hcDAF12 agonist 4 and Wnt act inconclusive.
For COc1ccc(CCNc2cc(C)nc3c(-c4ccccc4)cnn23)cc1OC the results were DAX1 StAR inh 0, hgDAF-12 ag -5, ssDAF-12 act -2, hcDAF12 agonist -2 and Wnt act 14.
Screening CCOC(=O)C1CCN(C(=O)c2cc3cc4ccc(OC)cc4nc3o2)CC1 returned DAX1 StAR inh 3.8*, hgDAF-12 ag 7, esBAF inh 9, ssDAF-12 act -1, hcDAF12 agonist 1 and Wnt act 30.
`CCn1c2ccccc2c2nc3cc(OC)c(OC)cc3nc21` gave DAX1 StAR inh -1, hgDAF-12 ag 2, esBAF inh 49*, ssDAF-12 act -1, hcDAF12 agonist 0 and Wnt act 14.
